High-throughput results (PubChem BioAssay)
MBNL1-CUG inh – inhibitors of human MBNL1 binding to CUG repeat RNA; 0.036% of 280,000 active; TR-FRET MBNL1-His/biotin-(CUG)12 binding, 665/545 ratio; Potency, µM (top dose mostly 57.5 µM), for the others: at the highest dose activity change, negative = inhibition, hits mostly inhibitors; active = well fitted inhibition curve with a large enough effect in the signal ratio, with a control signal flat, not every such curve was filed as active; inconclusive = small, poorly fitted or top-dose-only effect, or effect the other way, or a change in a side signal; inactive = no such curve, though single readings can be large or run the other way; the % refers to the signal ratio; also: potency is read from the fitted curve at half-maximal effect; % is scaled to controls: 0 for no effect and ±100 for the full control effect
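Compound titration spanned 92 nM–58 uM against the MBNL1-His/biotin-(CUG)12 complex. After 60 min at room temperature with 5 nM streptavidin-XL665 and 0.055 ng/ul terbium anti-His, ratiometric 665/545 nm emission (Ex 340 nm) normalized to controls.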
CBFb-RUNX1 inh – inhibitors of human CBF-beta and RUNX1 interaction; Q01196+Q13951; AlphaScreen CBFb-His/RUNX1-biotin binding, biochemical; Potency, µM (top dose mostly 59.8 µM), for inactives: at the highest dose activity, negative = inhibition, actives largely listed as inhibitors; 230,000 tested, under 10 active; also: % of control where 0% means no effect
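AlphaScreen proximity signal reports loss of binding between His-tagged CBF-beta and biotin-labelled RUNX1, each at 30 nM. Proteins are pre-associated for 20 minutes, compounds added for 15 minutes, then beads for 90 minutes, all at ambient temperature.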
PTHR1 agonist – agonists of human PTHR1 parathyroid hormone receptor; 0.075% of 410,000 active; Q03431; AID 743266; Potency, µM (doses to about 115 µM), for the others: at the highest dose activation, actives largely listed as activators; HEK293 GP2 PTHR1 cells, GloSensor cAMP luminescence, 1 h; also: potency is read from the fitted curve at half-maximal effect; nearly all actives have a fitted effect of over 55% in size
Target sequence (Q03431 whole entry, looked up): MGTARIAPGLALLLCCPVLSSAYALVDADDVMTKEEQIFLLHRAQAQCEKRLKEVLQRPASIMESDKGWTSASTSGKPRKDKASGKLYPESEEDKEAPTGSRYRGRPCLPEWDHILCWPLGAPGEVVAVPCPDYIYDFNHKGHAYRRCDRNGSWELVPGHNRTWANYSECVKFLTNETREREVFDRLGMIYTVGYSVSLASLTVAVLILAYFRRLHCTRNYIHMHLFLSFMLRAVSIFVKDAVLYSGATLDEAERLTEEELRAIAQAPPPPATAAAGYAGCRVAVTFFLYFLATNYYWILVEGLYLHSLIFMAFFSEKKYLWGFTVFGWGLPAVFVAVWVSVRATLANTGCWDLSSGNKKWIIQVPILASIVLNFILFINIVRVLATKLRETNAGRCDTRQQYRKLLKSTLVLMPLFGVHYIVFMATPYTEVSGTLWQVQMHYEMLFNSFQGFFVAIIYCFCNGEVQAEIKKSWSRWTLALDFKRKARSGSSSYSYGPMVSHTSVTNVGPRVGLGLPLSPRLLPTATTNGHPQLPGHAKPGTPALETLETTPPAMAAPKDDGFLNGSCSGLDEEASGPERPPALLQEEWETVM
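HEK-293-derived GP2 cells expressing PTHR1 and a GloSensor cAMP reporter, 3,000/well, plated overnight, given luciferin plus IBMX (each 0.5 mM as added) for 1 h at 37 °C, then compound for 1 h at 37 °C. Luminescence was read after 15 min at room temperature.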
DRD3 antagonist – blocks the human D3 dopamine receptor; P35462; max response, negative = inhibition, %; 2.5% of 360,000 active; D3R cells, DiscoveRx beta-arrestin luminescence, antagonist mode; active compounds read low; in the data active = max response below about -50%; inconclusive = no clear call, values can overlap the other calls; also: % is scaled to controls: 0 for no effect and ±100 for the full control effect
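Cells plated overnight at 1500 cells/well, then exposed to library compounds with dopamine controls for 90 minutes at 37 degrees C. DiscoveRx reagent added for 30–60 minutes at room temperature; luminescence read, quantitative HTS format.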
a7 integrin act – activates integrin-mediated alleviation for muscular dystrophy; alpha7betagal myoblasts, beta-gal FDG fluorescence, 48 h; Potency, µM (doses to about 38.3 µM), without a hit: at the top dose activation, usual class: activators; 0.064% of 350,000 active; AID 624291;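 also: potency is read from the fitted curve at half-maximal effect; 100% = response of the positive control SU9516; nearly all actives have a fitted effect of over 60% in size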
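Alpha7betagal+/- myoblasts (passage 13) were plated 16-24 hr, then exposed to compounds (1:260 dilution of DMSO stock) for 48 hours at 37C. After MPER lysis, β-galactosidase reporter activity was read as FDG fluorescence (ex 480/em 540) after 30 minutes.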
D3 ag – activates the human D3 dopamine receptor | max activation, % | D3R DiscoveRx beta-arrestin cells, luminescence, 90 min | P35462 | 0.58% of 410,000 active | AID 652048; in the data active = max activation above about 30%; also: 0% is about no effect
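Cells at 1500/well, incubated overnight, then treated with pinned compounds (dopamine as control) for 90 min at 37 degrees C. DiscoveRx reagent added for 30 - 60 minutes at room temperature; luminescence read.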
* = called active by the depositor; i = inactive; ? = inconclusive; . = no result shown; [ ] = another dose, or the depositor's remark. Rows were chosen to be rich in hits. Some 2.8% of all compounds tested hit in one or more screens of this group. Unless noted, calls follow the shape of the dose curve; as a rule, active = well fitted curve in the direction sought with a large enough effect; inconclusive = small, poorly fitted or top-dose-only effect, or another doubt; inactive = no such curve, though single readings can be large; an effect the other way counts as inactive or inconclusive.

SMILES	MBNL1-CUG inh	CBFb-RUNX1 inh	PTHR1 agonist	DRD3 antagonist	a7 integrin act	D3 ag
COc1cccc(C(=O)N2CCN(Cc3cc(Br)ccc3OC)CC2)c1	-22%	-4%	-4%[57.5 µM]	-84*	-28%	-1
CC(C)(C)NC(=O)C(c1cccs1)N(C(=O)C(=O)NC1CCCC1)c1ccccc1F (stereo not drawn)	3%	4%	9%	-65*	?	-15
COc1cc2c(cc1OC)CN(CCC(=O)c1ccc(Br)cc1)CC2	1%	10%	-70%	-53*	-40%	-18
O=[N+]([O-])c1cccc(CN2CCC(Cc3ccccc3)CC2)c1	?	.	i	-29	32%	-14
CCc1nnc(NC(=O)C2CSC3(C)CCC(=O)N23)s1 (stereo not drawn)	.	.	i	12	12%	0
CCS(=O)(=O)N1CCCC(C(=O)c2ccc(OC)cc2C)C1 (stereo not drawn)	1%	-3%	i	11	11µM*	4
COc1c(Br)cc(Br)cc1/C=N/NC(=O)c1ccncc1	?	1%	i	-80*	-67%	-9
Cc1ccc(OCCCCN2CCC(C)CC2)c(Br)c1	.	11%	-26%	-96*	-44%	-25
Cc1cc(CCNC=O)c(C)c2c1oc1ccccc12	.	.	i	2	14%	2
COc1cc(OC)cc(-c2c(-c3cccs3)c3cc(-c4ccc(N(C)C)nc4)ccc3n2C)c1	.	.	-28%	0	-35%	47*
OCCC1CN(Cc2ccc3nonc3c2)CCN1Cc1ccsc1 (stereo not drawn)	?	-4%	i	-52*	3%	-15
COc1ccc(Cc2noc(CN3CCCC(OCc4ccccn4)C3)n2)cc1OC (stereo not drawn)	-2%	4%	-4%	7	-9%	7
Clc1ccccc1OCc1nn[nH]n1	-8%	8%	i	-13	23%	6
COc1ccc(C)c(NC(=O)NCCc2cnc[nH]2)c1	-8%	.	i	?	11%	-21
CCn1c(SCC(=O)Nc2cccc(C)c2)nc2nc3c(cc2c1=O)COC(C)(C)C3	.	4%	-11%	11	-20%	-9
Clc1ccc(OCCCNCc2ccccc2)c2ccccc12	4%	.	i	-29	-15%	-22
Cn1nnc(NC(=S)NC(=O)Cc2ccccc2)n1	5%	0%	i	-64*	-10%	-12
COc1ccc2nc(NC(=O)Cn3cnc4ccccc4c3=O)sc2c1	2%	7%	-10%	-12	?	-5
CC1(C)CC(=O)C2=C(C1)OC(N)=C(C#N)C2c1cccc(OC(=O)c2ccco2)c1 (stereo not drawn)	-4%	25%	-6%[57.5 µM]	-90*	-18%	-1
Cc1ccc(CN2CCN(Cc3cccc4c3OCO4)CC2CCO)cc1 (stereo not drawn)	4%	12%	-7%	-94*	-16%	-28
Cc1cn([C@H]2C[C@H](O)[C@@H](CNCc3ccc(CN(C)S(C)(=O)=O)o3)O2)c(=O)[nH]c1=O	.	.	i	8	-5%	3
CC1CCCN(CCOCCOc2ccc(Br)cc2Cl)C1 (stereo not drawn)	-19%	7%	-12%	-82*	-49%	0
CC(CCc1ccccc1)NCC(O)COc1ccccc1 (stereo not drawn)	-2%	-1%	i	-64*	-9%	-3
Cc1nn(CC(=O)NC(C)c2ccccc2)c(=O)c2cc3occc3n12 (stereo not drawn)	.	.	i	.	.	-9
C=C1C(=O)C23CCC4C(C)(C(=O)OC)CCCC4(C)C2CCC1(O)C3 (stereo not drawn)	.	.	-94%	-106*	-53%	-29
SMILES	MBNL1-CUG inh	CBFb-RUNX1 inh	PTHR1 agonist	DRD3 antagonist	a7 integrin act	D3 ag
CC(=O)N=Cc1c(C)c(C#N)c(=O)n(C)c1O	-15%	-10%	i	12	?	1
Cc1cc(C)cc(C(O)c2ncc(-c3ccc4ccccc4c3)[nH]2)c1 (stereo not drawn)	.	.	-21%	-56*	.	-12
CCN(CCC(=O)Nc1ccc(Br)c(C)c1)Cc1ccccc1	-5%	5%	i	-82*	-7%	-16
COc1cc(NC(=O)CC2C(=O)N(c3cccc(C)c3)C(=O)N2Cc2ccco2)cc(OC)c1 (stereo not drawn)	.	.	?	.	.	62*
CNC[C@H]1OCc2ccccc2-c2ccccc2C(=O)N([C@@H](C)CO)C[C@H]1C	.	.	-16%	11	-12%	5
CCOc1cc(CN2CCN(CCOCCO)CC2)ccc1OC	-2%	-1%	i	-16	-5%	1
Cc1c(C(=O)Nc2cccc(C(F)(F)F)c2)oc2ccc(S(=O)(=O)N3CCOCC3)cc12	-4%	2%	-29%	6	4%	64*
COc1ccc([N+](=O)[O-])cc1N(CC(O)CN1CCCCC1)S(=O)(=O)c1ccccc1 (stereo not drawn)	5%	13%	-28%	-22	-15%	-14
CCOc1ccccc1NC(=O)Cn1ccn(Cc2ccc(C)cc2)c(=O)c1=O	.	.	i	.	.	-12
Cc1ccccc1OCC(=O)Nc1ccc2[nH]ncc2c1	1%	.	i	?	27%	0
Cc1cc(Cl)cc(Br)c1OCCNCC(C)O (stereo not drawn)	-10%	2%	i	-71*	-22%	-13
CCCCNc1c(-c2ccc(SC3CCCCC3)c(OC)c2)nc2ccc(C)cn12	.	.	-51%	152	-38%	-10
CCn1c(CN2CCN(C(c3ccccc3)c3ccccc3)CC2)nc2c1c(=O)n(C)c(=O)n2C	-1%	.	-18%	7	-22%	0
O=C(O)CCC(CNS(=O)(=O)c1ccccc1)C(F)(F)F (stereo not drawn)	-4%	-4%	i	-2	-24%	-1
O=C(Nc1nc(N2C(=O)c3ccccc3C2=O)n(-c2ccccc2)n1)c1ccc(F)cc1	-7%	-2%	i	-55*	1%	12
Cc1ccsc1/C=C/c1ccc2cccc(O)c2n1	15%	8%	-28%[57.5 µM]	?	-60%	-80
Cc1ccc(C(=O)NNC(=S)Nc2cccc3ccccc23)s1	0%	0%	-27%[57.5 µM]	-95*	22%	-3
C[C@@H]1CN([C@H](C)CO)C(=O)CCCn2nncc2CO[C@@H]1CN(C)C(=O)Nc1ccc2c(c1)OCO2	.	.	-10%	-60*	25%	-10
O=C(Nc1nnc(S(=O)(=O)N2CCOCC2)s1)c1ccc(F)cc1	1%	.	-26%	-3	-12%	4
Cn1c(=O)c(-c2ccccc2)cc2ccccc21	.	.	i	4	-27%	47*
